Results as given in PubChem BioAssay (NCI).
The panel holds about 83,000 compounds, 20% with a hit somewhere; the sample as a whole holds those more often.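 Growth was measured after 48 h exposure to one concentration of compound in 96-well plates. Values under 10 count as active.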 Unmarked numbers belong to inactive results. The source made the active and inactive calls.

Tests used:
Assay in all cases: NCI-60 one-dose screen, 48 h (100 = growth as untreated, 0 = no growth, -100 = all killed)
Settings in all cases: 10 µM unless noted
[1] = test system: DU-145 prostate
[2] = test system: K-562 leukemia
[3] = test system: MALME-3M melanoma
[4] = test system: MDA-MB-231 breast
[5] = test system: RXF 393 renal
[6] = test system: SF-268 CNS
[7] = test system: SF-295 CNS
[8] = test system: SF-539 CNS
[9] = test system: UACC-257 melanoma
[10] = test system: M14 melanoma

Structure (SMILES)	growth [1]	growth [2]	growth [3]	growth [4]	growth [5]	growth [6]	growth [7]	growth [8]	growth [9]	growth [10]
CCOC(=O)CCC(=O)P(=O)(O)O	114%	8.96% (active)	103%	119%	122%	114%	101%	101%	93%	92.4%
CCCC[N+]1(C)CCN=C1Cc1ccccc1 (stereo not given)	106%	84.6%	98.2%	109%	100%	97.7%	97.4%	96.2%	93.7%	106%
O=c1ccc2nc(-c3ccccc3)nn(-c3ccccn3)c-2c1	105%	-24.3% (active)	50.1%	91.1%	26.8%	96.6%	103%	99.5%	72.3%	105%
C=C1C(=O)O[C@H]2[C@H]1CC/C(COC(=O)NCc1ccc(Cn3c(=O)sn(CCCC)c3=O)cc1)=C\CC[C@@]1(C)O[C@@H]21	20.2%	0.885% (active)	-24.1% (active)	38.4%	33.5%	82.4%	101%	59.6%	50.8%	6.26% (active)
COC(=O)c1c(C)nc(C)c2c1C(=O)C(Br)=C(NCCCCO)C2=O	79.6%	71%	-2.98% (active)	75.1%	77.7%	76.3%	72.1%	89.5%	45.6%	46.9%
CCOC(=O)CC1C(CNC(=O)NC)OC(n2cnc3c(NC(=O)Nc4ccccc4)ncnc32)C1O[Si](C)(C)C(C)(C)C (stereo not given)	63.3%	58.7%	55.3%	50.8%	-45.2% (active)	58.6%	16%	52.6%	87.5%	67.3%
O=C1c2ccccc2-c2c1c1ccncc1c(=O)n2CCCn1ccnc1	58.6%	20.5%	98%	73.8%	55.6%	38.7%	56.2%	31.6%	93.5%	63.3%
COc1cc2ncnc(Nc3ccc(S(=O)(=O)Nc4cc(C)on4)cc3)c2cc1OCCCN1CCOCC1	108%	102%	95.3%	105%	102%	98.1%	97.7%	99.4%	99.8%	105%
Cc1ccc2nc(/C=C/c3ccc(N(C)C)cc3)cc(C)c2c1	47.2%	19.8%	39.8%	38.4%	29.4%	37.3%	12.5%	9.33% (active)	62.1%	13.2%
O=C1C(c2c(O)[nH]c3ncccc23)=Nc2ccccc21	81.2%	85.5%	139%	78.3%	71.2%	84.4%	102%	90.9%	96.5%	93.7%
COCCNC(=O)Cc1cc(-c2ccc(Cl)cc2)n(-c2ccccc2)c1C	101%	64.7%	93.7%	89.9%	84.8%	88.5%	85.6%	92.8%	95.6%	88.1%
CN1CCN(CCCNC(=O)c2c3c(n4ccccc24)C(=O)c2ncccc2C3=O)CC1	17.8%	-1.31% (active)	-91.2% (active)	0.342% (active)	21.1%	9.37% (active)	28.4%	-4.38% (active)	-55.8% (active)	-53.9% (active)
Cc1ccc2c(c1)CC(O)CC1C(=O)N(CCO)CC(=O)N21 (stereo not given)	111%	101%	100%	92.4%	90.5%	99.7%	101%	102%	81.1%	103%
c1ccc(-c2cn3nc(-c4c[nH]c5ccccc45)sc3n2)cc1	98%	42.4%	62.6%	76.5%	97.4%	94.4%	83.7%	85.5%	83.2%	71.1%
CNC(=O)c1cc(Oc2cccc3nc(NC(=O)Nc4ccc(F)cc4F)ccc23)ccn1	30%	42%	-21.2% (active)	60.1%	1.54% (active)	48.1%	55.6%	-18.9% (active)	56.3%	19.3%
C#CCOc1ccc(C2=NN(CCCC)C3N=C(Cl)c4ncn(CCCC)c4N23)cc1OCC#C (stereo not given)	94.1%	71.2%	107%	91.7%	76.1%	90.1%	88.4%	101%	85.7%	92.2%
O=C(O)c1cc2ccccc2s1	124%	107%	130%	104%	110%	107%	97.8%	101%	105%	110%
CCOc1ccc(N2C(=O)CCSC2=S)cc1	103%	111%	96%	104%	117%	104%	95.7%	94.9%	99%	102%
c1ccc2[nH]c(-c3ccc(-c4nccc5c4[nH]c4ccccc45)cc3)nc2c1	67.4%	3.52% (active)	90.4%	30.2%	44.6%	52.3%	75.1%	-40.4% (active)	81.8%	72.8%
Nc1ncc(-c2ccc3ncnc(N4CCc5cc(F)c(Cl)cc54)c3c2)cc1C=O	10.1%	35.5%	-15.5% (active)	26.4%	-35% (active)	18.1%	6.94% (active)	12.1%	24.6%	19%
CCN1CCN(C(=O)[C@]23CC[C@@H](C)[C@H](C)[C@@H]2C2=CC[C@@H]4[C@@]5(C)C/C(=C/c6ccncc6)C(=O)C(C)(C)[C@@H]5CC[C@@]4(C)[C@]2(C)CC3)CC1	41.8%	9.31% (active)	-9.75% (active)	2.96% (active)	-18.7% (active)	49%	28.5%	-80.2% (active)	25.6%	25.4%
CS(=O)(=O)c1ccc(/C(=N/NC(N)=S)c2ccc(F)cc2)cc1	108%	85.1%	104%	107%	85.1%	98.8%	106%	102%	102%	104%

Structure (SMILES)	growth [1]	growth [2]	growth [3]	growth [4]	growth [5]	growth [6]	growth [7]	growth [8]	growth [9]	growth [10]
COC1=C(OC)C(=O)C(CCCCCCCCCCO)=C(C)C1=O	72%	45.7%	87%	42%	64%	64.2%	77.8%	74%	46%	92.7%
C=C(C[n+]1ccccc1)[C@@H]1CC[C@]2(C(=O)OC)CC[C@]3(C)[C@H](CC[C@@H]4[C@@]5(C)CCC(=O)C(C)(C)[C@@H]5CC[C@]43C)[C@@H]12	101%	57.8%	75.2%	85.9%	99%	90.3%	103%	93.7%	53.4%	87%
[2H]C([2H])([2H])Oc1ccc(/C=C/C(=O)/C=C(/C=C/c2ccc(OC([2H])([2H])[2H])c(OC([2H])([2H])[2H])c2OC([2H])([2H])[2H])OB(F)F)c(OC([2H])([2H])[2H])c1OC([2H])([2H])[2H]	68.8%	29.3%	57%	75.1%	83.8%	88.8%	97.2%	77.7%	53.5%	61.2%
CC1(C)CCC[C@]23C(=O)O[C@](O)(C(=O)C4=C[C@@](C)(/C=C/CCCc5ccc6ccc7cccc8ccc5c6c78)CC[C@@]42O)[C@@H]13	-85.7% (active)	5.77% (active)	-93.6% (active)	-69.9% (active)	-86.2% (active)	-45.3% (active)	-76.7% (active)	-96.6% (active)	-68.7% (active)	-62% (active)
O=S(=O)(Nc1ccc(Br)cc1)c1ccc(-c2cnc(C3CC3)o2)cc1	38.1%	11.3%	44.4%	35.2%	10.4%	39.9%	28.9%	3.63% (active)	66.1%	18.1%
CC1=NN(c2cccc(Cl)c2)C(=O)/C1=C\C=C\c1ccccc1	112%	76.9%	116%	13.7%	-87.7% (active)	75.5%	101%	21.6%	63.3%	14.4%
O=c1[nH]c(CN2CCN(c3ccccc3)CC2)nc2c(Br)cc(Br)cc12	114%	97.6%	109%	115%	101%	108%	91.8%	111%	96.2%	113%
O=C(Nc1cccc2c1C(=O)c1cccc(NC(=O)c3ccc(C(=O)Nc4cccc5c4C(=O)c4cccc(NC(=O)c6ccccc6)c4C5=O)cc3)c1C2=O)c1ccccc1	115%	93.5%	101%	90.4%	103%	109%	108%	104%	95.1%	113%
COc1cc(C(=O)n2nc(NCCCc3ccccc3)c3cc(N)ccc32)cc(OC)c1OC	106%	88.9%	100%	83.1%	101%	96.7%	81%	93.1%	120%	93.6%
CN1CCN(Cc2ccc(NC(=O)c3cncc(C#Cc4cnc(N)c5ncccc45)c3)cc2Cl)CC1	77.1%	-28.9% (active)	54.2%	16.2%	21.8%	98.7%	101%	83.1%	89.7%	84.4%
Cc1c(Cl)cccc1NC(=O)c1sc2nc3c(cc2c1N)CCCC3	39.9%	13.7%	67.7%	49.5%	40%	49.3%	8.07% (active)	4.43% (active)	37.7%	25.3%
CC(C)(C)c1ccc(C(=O)Nc2sc3c(c2C#N)CCC(=O)C3)cc1	64.2%	9.48% (active)	-18.6% (active)	-5.45% (active)	-29.9% (active)	22.4%	10.3%	-35.6% (active)	19.8%	8.73% (active)
CCOC(=O)CC1CSC(N/N=C/c2ccc(O)cc2)=N1 (stereo not given)	106%	99.4%	97%	113%	111%	96.2%	99.1%	95.3%	108%	92%
CC(=O)CC(=O)c1ccccc1.[Cu+2]	98.4%	99%	95.2%	96.5%	125%	118%	105%	105%	102%	107%
C#Cc1cccc(Nc2ncnc3ccc(-c4cnc(Cl)c(NS(C)(=O)=O)c4)cc23)c1	2.5% (active)	11.2%	-35.5% (active)	-6.68% (active)	-54.9% (active)	-30.1% (active)	-31.9% (active)	-38.4% (active)	-9.67% (active)	-26.7% (active)
CCOC(=O)c1cc(C(=O)c2cc(OC)cc(OC)c2)n2ncccc12	37.4%	17.8%	47.1%	54.5%	35.9%	44.3%	28.2%	20%	37.6%	-15.7% (active)
Clc1ccc2c(NCCCn3cnc4c(N5CCCC5)nc(Cl)nc43)ccnc2c1	106%	90.4%	101%	89.8%	123%	94.4%	101%	99.1%	102%	93.9%
O=C(Nc1ccccc1CNc1nc(Nc2ccc(OCCN3CCCC3)cc2)ncc1Cl)NC1CCCCC1	82.8%	6.79% (active)	67.7%	69.7%	56.8%	73.1%	82%	84.3%	78.3%	31.1%
CCOc1ccccc1NC(=O)CCC(=O)OC	107%	108%	72.9%	107%	109%	96.9%	104%	97.4%	123%	100%
CCOC(=O)c1c(N)sc2cc(O)ccc12	89.2%	89.9%	118%	106%	115%	105%	96.3%	106%	115%	108%
O=c1cc(-c2nccc3c2[nH]c2ccccc23)c2cc(Cl)ccc2o1	79.8%	15.1%	49.8%	62.5%	82.2%	54.6%	13.9%	17.6%	35.4%	17.3%
